Test systems include SR leukemia; OVCAR-5 ovarian; OVCAR-4 ovarian; SK-OV-3 ovarian; OVCAR-3 ovarian; HS 578T breast; NCI/ADR-RES ovarian; RPMI-8226 leukemia; OVCAR-8 ovarian; IGROV1 ovarian.
What all share (assay): NCI-60 one-dose screen, 48 h (100 = growth as untreated, 0 = no growth, -100 = all killed)
Common to all, as to settings: 10 µM unless noted

The panel holds about 83,000 compounds, 20% with a hit somewhere; the sample as a whole holds those more often.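 Single-concentration screen, 48 h exposure, 96-well plates. Endpoint: percent growth. Below 10 = active.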 Unmarked numbers belong to inactive results. Calls of active or inactive are those of the source.

Our source for the growth values is PubChem BioAssay (NCI).

Take `C[C@]12CC[C@H](O)CC1=CC[C@@H]1[C@@H]2CC[C@]2(C)C(c3cccnc3)=CC[C@@H]12`: the growth with SR leukemia is 0.438% (active); in the assay with OVCAR-5 ovarian, 92.3%; in the assay on OVCAR-4 ovarian, 49.7%; in the assay on SK-OV-3 ovarian, 87.8%; in the assay on OVCAR-3 ovarian, 56.1%; in the assay on HS 578T breast, 13.6%. The growth in the assay with NCI/ADR-RES ovarian was 49.9%.

`O=C(Nc1nn2c(-c3cc(C(F)(F)F)cc(C(F)(F)F)c3)nnc2s1)C1CCCC1`: the growth in the assay on RPMI-8226 leukemia is 20.5%; in the assay with OVCAR-8 ovarian, 12%; in the assay on OVCAR-5 ovarian, 18.6%; with OVCAR-4 ovarian, 18.8%; in the assay on SK-OV-3 ovarian, 5.54% (active); in the assay on IGROV1 ovarian, 40%. Also, the values for the growth in the assay on OVCAR-3 ovarian, with HS 578T breast and with NCI/ADR-RES ovarian were 22.9%, 21.6% and 2.45% (active), respectively.

For `Cc1ccc2nc(-c3ccc(N(C)C)c(Br)c3)cn2c1`, the growth was 71% with RPMI-8226 leukemia; 93.8% with OVCAR-8 ovarian; 92.6% in the assay with OVCAR-5 ovarian; 115% in the assay on OVCAR-4 ovarian; 94.4% in the assay on SK-OV-3 ovarian; -8.76% (active) in the assay on IGROV1 ovarian. Also, the growth was 103% in the assay with OVCAR-3 ovarian, 83.2% in the assay with HS 578T breast and 78.2% with NCI/ADR-RES ovarian.

For `C=C1CCC2C(C)(COC(=O)CC)C(OC(=O)CC)CCC2(C)C1C/C=C1/C(=O)OCC1OC(=O)CC` (centres undefined), the growth in the assay on SR leukemia was -23% (active); with OVCAR-8 ovarian, -13.9% (active); with OVCAR-4 ovarian, 18.7%; with SK-OV-3 ovarian, 103%; with OVCAR-3 ovarian, -86.1% (active); in the assay on NCI/ADR-RES ovarian, -22.9% (active).

`CC(C)N(Cc1ccccc1)c1c(Cl)ssc1=O`: the growth with RPMI-8226 leukemia was 115%; in the assay with OVCAR-8 ovarian it was 86.7%; in the assay on OVCAR-5 ovarian, 107%; with OVCAR-4 ovarian, 104%; in the assay with SK-OV-3 ovarian it was 93.7%; with IGROV1 ovarian, -9.19% (active). The figures for the growth with OVCAR-3 ovarian, in the assay on HS 578T breast and with NCI/ADR-RES ovarian were 92.5%, 109% and 107%, respectively.

Regarding `CCOC1Oc2ccccc2C(=O)/C1=N/c1nccs1` (centres undefined), the growth with SR leukemia is 57.1%; with OVCAR-8 ovarian, 114%; in the assay with OVCAR-4 ovarian, 94.5%; with SK-OV-3 ovarian, 97.7%; in the assay on OVCAR-3 ovarian, 64.7%; in the assay with HS 578T breast, 90.3%. Besides, the growth with NCI/ADR-RES ovarian was 87.9%.

In the case of `COP(=O)(OC)C(c1ccccc1)(c1ccccc1)c1ccccc1`, the growth in the assay with RPMI-8226 leukemia was 87.5%; in the assay on OVCAR-8 ovarian it was 94.6%; with OVCAR-5 ovarian, 101%; with OVCAR-4 ovarian it was 93.2%; with SK-OV-3 ovarian, 108%; in the assay with IGROV1 ovarian, -9.3% (active). The growth in the assay on OVCAR-3 ovarian was 86.7%; with HS 578T breast, 94.5%; with NCI/ADR-RES ovarian it was 95.9%.

Consider `C=C1CCC2C3(C)COC(c4ccccc4)OC3CCC2(C)C1C/C=C1/C(=O)OCC1OC(C)=O` (centres undefined), for which the growth in the assay with SR leukemia is 78.2%; in the assay with OVCAR-8 ovarian, 41.9%; in the assay with OVCAR-4 ovarian, 82.3%; in the assay with SK-OV-3 ovarian it was 131%; in the assay on IGROV1 ovarian it was 86.8%; with OVCAR-3 ovarian, 100%. The growth with NCI/ADR-RES ovarian was 61.3%.

As for `COc1cccc(/C=C2\Cc3ccccc3C2=O)c1`, the growth was 98.6% in the assay with RPMI-8226 leukemia; 97.2% with OVCAR-8 ovarian; 111% in the assay on OVCAR-5 ovarian; 101% in the assay on OVCAR-4 ovarian; 101% in the assay with SK-OV-3 ovarian; 99.3% with IGROV1 ovarian. Further, the growth in the assay on OVCAR-3 ovarian is 110%; in the assay on HS 578T breast it was 111%; in the assay with NCI/ADR-RES ovarian, 105%.

With `CCSCC1CC(O)(c2ccccc2)C(c2ccccc2)C(c2ccc(Cl)cc2)O1` (centres undefined), the growth in the assay with RPMI-8226 leukemia was 4.54% (active); in the assay on OVCAR-8 ovarian, -11.2% (active); with OVCAR-5 ovarian, 24.7%; in the assay with OVCAR-4 ovarian it was 33.8%; with SK-OV-3 ovarian it was 9.49% (active); with IGROV1 ovarian, 32.6%. For the same compound, the growth was -26.4% (active) in the assay with OVCAR-3 ovarian, -11% (active) in the assay on HS 578T breast and 17.1% with NCI/ADR-RES ovarian.

In the case of `Cc1[nH]cnc1/C=C1\SC(N2CCCCC2)=NC1=O`, the growth in the assay with SR leukemia is 97.7%; in the assay with OVCAR-8 ovarian it was 105%; with SK-OV-3 ovarian it was 108%; in the assay with IGROV1 ovarian it was 100%; in the assay with OVCAR-3 ovarian, 124%; in the assay with HS 578T breast it was 120%. Moreover, the growth in the assay on NCI/ADR-RES ovarian is 106%.

Take `O=C1/C(=C/c2cccc(Cl)c2)CCc2ccccc21`: the growth is 22.3% in the assay with RPMI-8226 leukemia; 91.1% in the assay on OVCAR-8 ovarian; 111% in the assay on OVCAR-5 ovarian; 100% in the assay with OVCAR-4 ovarian; 114% with SK-OV-3 ovarian; 94% in the assay with IGROV1 ovarian. Moreover, the growth with OVCAR-3 ovarian was 104%; with HS 578T breast, 110%; in the assay on NCI/ADR-RES ovarian, 100%.

As for `O=c1ccn(C2CC=C(CO)O2)c(=O)[nH]1` (centres undefined), the growth is 84.5% in the assay on RPMI-8226 leukemia; 103% in the assay on OVCAR-8 ovarian; 102% with OVCAR-5 ovarian; 110% in the assay on OVCAR-4 ovarian; 102% in the assay with SK-OV-3 ovarian; 86.2% in the assay on IGROV1 ovarian. For the same compound, the growth in the assay with OVCAR-3 ovarian was 107%; in the assay on HS 578T breast, 112%; in the assay with NCI/ADR-RES ovarian, 116%.

Turning to `O=C1Nc2ccc(Cl)cc2[C@@](C#CC2CC2)(C(F)(F)F)O1`, the growth with RPMI-8226 leukemia is 92.2%; in the assay on OVCAR-8 ovarian it was 91.3%; in the assay on OVCAR-5 ovarian, 91.1%; in the assay with OVCAR-4 ovarian, 89.1%; in the assay on SK-OV-3 ovarian, 110%; in the assay on IGROV1 ovarian, -10.5% (active). Also, the growth in the assay on OVCAR-3 ovarian is 101%; with HS 578T breast, 99.2%; in the assay with NCI/ADR-RES ovarian it was 99.1%.

On to `N#Cc1c(NC(=O)c2ccco2)[n+]([O-])c2ccccc2[n+]1[O-]`, for which the growth in the assay with RPMI-8226 leukemia is 447%; in the assay with OVCAR-8 ovarian, 90.3%; with OVCAR-5 ovarian, 89.7%; in the assay on OVCAR-4 ovarian it was 109%; in the assay on SK-OV-3 ovarian, 110%; with IGROV1 ovarian, -49.8% (active). In addition, the growth in the assay with OVCAR-3 ovarian is 115%; in the assay with HS 578T breast, 98%; with NCI/ADR-RES ovarian, 116%.
